An excerpt weighted towards active compounds, which were near 27% of everything screened.
CYP2C19 inh: human CYP2C19 inhibition; P33261; AID 778; inhibition, % at 5 µM; 96,000 compounds, 21% hits; CYP2C19 Supersomes, luciferin-H EGE luminescence, 30 min;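 active = CYP2C19 inhibition above a set limit at 5 µM in the primary screen, cut at about 50% in these data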;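 also: plate controls were negative control wells for no effect and 2.5 mM tranylcypromine positive control for full effect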
CYP2C19 act: increases human CYP2C19 enzyme activity; recombinant CYP2C19, luciferin-H EGE luminescence; stronger effect = higher value; 0 = fully inhibited enzyme, 1 = untreated enzyme; activation factor at 5 µM; 96,000 tested, under 10 active; AID 1025;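 active = activation factor of at least 2 at 5 µM in the primary screen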;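 also: 0 = wells with 2.5 mM tranylcypromine and 1 = vehicle-only wells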
Cav3 T inh: human Cav3.2 channel inhibition, primary screen; O95180; Cav3.2-expressing cells, Fluo-4 calcium fluorescence FDSS; stronger effect = lower value; B-score at 10 µM; 100,000 compounds, 4% hits;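 active = single-dose well whose peak fluorescence ratio is a statistical outlier from its plate by either plate-standardised score or position-corrected B-score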
CYP2C9 inh: inhibitors of human CYP2C9. P11712. CYP2C9 Supersomes, luciferin-H conversion, luminescence. inhibition, % at 5 µM. 96,000 compounds, 20% hits. AID 777;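 active = blocking of liver enzyme CYP2C9 beyond about 50% at 5 µM, limit read from the data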
CYP2C9 activ: increases human cytochrome P450 2C9 activity. P11712. recombinant CYP2C9, luciferin-H conversion, luminescence; stronger effect = higher value; factor 1 = untreated enzyme, 0 = blocked. activation factor at 5 µM. 96,000 compounds, 1.4% hits;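 active = activation factor of 2 or more for CYP2C9 at a 5 µM dose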;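 also: 0 = sulfaphenazole-blocked wells and 1 = vehicle-only wells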
* hit, by the source's call; x = no result shown.

SMILES | CYP2C19 inh | CYP2C19 act | Cav3 T inh | CYP2C9 inh | CYP2C9 activ
CC(C)C1=C2OC(N)=C(C#N)C(C#N)=C2C(C)CC1 (stereo not drawn) | 15 | 0.8 | 0.019 | 10 | 0.9
Cc1ccc(S(=O)(=O)NCCCN2CCOCC2)cc1C | x | x | 0.54 | x | x
COc1cccc(SCc2noc(C(=O)NC(C)C)c2C(=O)O)c1 | 11 | 0.9 | -0.63 | 61* | 0.4
O=C(Cn1ccc2ccccc2c1=O)NCCC(=O)N1CCN(c2cccc(C(F)(F)F)c2)CC1 | 16 | 0.8 | -0.64 | 24 | 0.8
O=[N+]([O-])c1ccc(-c2ccc(/C=N/c3c(-c4ccco4)nc4ccccn34)o2)cc1 | -3 | 1 | x | 10 | 0.9
COc1ccccc1CNc1ncnc2c1cnn2-c1ccccc1 | x | x | -2.8 | x | x
CC(=O)O[C@@H]1[C@@H](OC(C)=O)[C@H](n2ccc3cc([N+](=O)[O-])ccc32)OC[C@@H]1OC(C)=O | x | x | 0.38 | x | x
O=C(NCc1ccc(F)cc1)C1CCN(S(=O)(=O)N2CCCCC2)CC1 | -8 | 1.1 | 0.34 | 7 | 0.9
OCC1(CO)COC2(CCCC2)N1 | -18 | 1.2 | 1 | -22 | 1.2
O=C(c1cc(NC(=O)C23CC4CC(CC(C4)C2)C3)cc(NC(=O)C23CC4CC(CC(C4)C2)C3)c1)N1CCCCC1 | x | x | -8* | x | x
COc1cc(C)c(C(C)C)cc1S(=O)(=O)N1CCOCC1 | 34 | 0.7 | -0.086 | -99 | 2*
O=C(CCN1C(=O)COc2ccccc21)NCc1ccco1 | 94* | 0.1 | 1.4 | 8 | 0.9
c1cncc(-c2nc(N3CCCCCC3)c3ccccc3n2)c1 | 39 | 0.6 | x | 77* | 0.2
Cc1ccc2c(c1)C(O)(c1c(C)[nH]c3ccccc13)C(=O)N2 (stereo not drawn) | 98* | 0 | -4.1* | 60* | 0.4
Cc1c(CCCC(=O)O)sc(N)c1C(=O)c1cccc(C(F)(F)F)c1 | x | x | -0.88 | x | x
Cc1ccccc1-n1ncc2c(SCC(=O)NCc3cccs3)ncnc21 | 11 | 0.9 | -1.3 | 34 | 0.7
O=C(NCc1ccccc1)Oc1cccc(Cl)c1 | x | x | -1.2 | x | x
COc1ccc(Cl)cc1NC(=O)c1ccco1 | 32 | 0.7 | -0.43 | -320 | 4.2*
CC1(C)CC(=O)CC(=Nc2ccc(C(=O)O)cc2)C1 | -10 | 1.1 | 0.034 | -12 | 1.1
CCOC(=O)C1CN(S(=O)(=O)c2ccc(C)cc2)C1 | 24 | 0.8 | -0.55 | -3 | 1
N#Cc1ccccc1OCC(=O)OCC(=O)c1ccc2c(c1)NC(=O)CO2 | 67* | 0.3 | -0.03 | 59* | 0.4
Nc1c(C(=O)NCc2ccccc2)nnn1Cc1ccc(F)cc1 | -24 | 1.2 | -0.44 | 8 | 0.9
CCOC(=O)c1cc2sccc2n1CC(=O)OC | 49 | 0.5 | 0.084 | 23 | 0.8
COc1cccc(C(=O)N/N=C2\SCC(=O)N2Cc2ccc3c(c2)OCO3)c1 | 34 | 0.7 | 0.82 | 88* | 0.1
O=C(Nc1cccs1)OCCN1CCN(Cc2ccccc2)CCC1=O | x | x | 2 | x | x
SMILES | CYP2C19 inh | CYP2C19 act | Cav3 T inh | CYP2C9 inh | CYP2C9 activ
Cc1ccc(N=C2N=C(N)c3ccccc32)c(C)c1 | 5 | 1 | -0.1 | 58* | 0.4
CCN(C(=O)c1cc2cc(OC)ccc2oc1=O)c1ccccc1 | 16 | 0.8 | 0.24 | 36 | 0.6
Cc1cc(C(=O)c2cnc(/N=C/N(C)C)s2)cc(C)c1O | 41 | 0.6 | 0.87 | -103 | 2*
CCN(CC)S(=O)(=O)c1cccc(-c2nnc(SCCCC(=O)c3ccccc3)o2)c1 | 76* | 0.2 | -5.3* | 64* | 0.4
Clc1ccc(C2=CC(c3ccco3)n3ncnc3N2)cc1 (stereo not drawn) | 16 | 0.8 | -5.6* | 7 | 0.9
Cc1ccc(Cl)cc1N1CCN(S(=O)(=O)c2cccc(S(=O)(=O)N3CCCC3)c2)CC1 | 64* | 0.4 | -3.4 | 87* | 0.1
CN1CCN(C(=O)c2ccccc2-c2ccccc2C(=O)O)CC1 | -16 | 1.2 | -0.24 | -21 | 1.2
O=C(O)c1ccc(N2Cc3ccccc3C2)cc1O | 48 | 0.5 | -0.61 | 53* | 0.5
O=C(COC(=O)c1cc(S(=O)(=O)N2CCOCC2)c(Cl)cc1Cl)Nc1ncc(C(F)(F)F)cc1Cl | 3 | 1 | 0.43 | 6 | 0.9
Cn1c(=O)[nH]c(=O)c2c1nc(CN1CCN(c3cccc(Cl)c3)CC1)n2CCc1ccccc1 | 12 | 0.9 | -1.4 | 23 | 0.8
O=[N+]([O-])c1ccc(N(c2ccccc2)c2ccccc2)cc1 | 26 | 0.7 | -4 | 51* | 0.5
CC(Sc1nnc(N)s1)c1ccccc1Cl (stereo not drawn) | 96* | 0 | 0.57 | 51* | 0.5
Cc1cc2cc(CNC(=O)CC(C)C)ccc2n1C | 38 | 0.6 | 2.1 | -7 | 1.1
Cc1cccc(OCCCC(=O)N2CCCc3ccccc32)c1C | 83* | 0.2 | -3 | 16 | 0.8
O=C(C1CC1)N(CCc1ccccc1)Cc1nc2ccccc2c(=O)[nH]1 | 56* | 0.4 | 0.22 | 58* | 0.4
Cc1ccc(-c2c(C#N)c(N)nc3c2CCCCCC3)o1 | 18 | 0.8 | -0.57 | 22 | 0.8
Cc1ccc2[nH]c(=O)c(CN(Cc3cccnc3)C(=O)c3ccncc3)cc2c1 | 91* | 0.1 | 0.18 | 80* | 0.2
CCC(=O)c1c[nH]c(C(=O)NCCCn2ccnc2)c1 | 76* | 0.2 | x | 83* | 0.2
Cc1ccc(-c2nnn(CC(=O)N(c3ccccc3)C(C(=O)NCC3CCCO3)c3ccc(Cl)cc3)n2)cc1 (stereo not drawn) | 62* | 0.4 | -4.6* | 88* | 0.1
CCn1cc(C(=O)OCC(=O)N(C)C2CCS(=O)(=O)C2)c(=O)c2ccc(C)nc21 (stereo not drawn) | -7 | 1.1 | 0.18 | -28 | 1.3
Cc1cc(C)n(C(=O)c2cc3ccccc3c(=O)o2)n1 | -4 | 1 | -0.015 | -45 | 1.4
CCC(c1nnnn1CS(=O)(=O)c1ccc(C)cc1)N1CCN(c2nc3ccccc3s2)CC1 (stereo not drawn) | 13 | 0.9 | 0.3 | 48 | 0.5
Cc1ccc(-c2nnn(CC(=O)Nc3ccccc3-c3ccccc3)n2)c(-n2cnnn2)c1 | 36 | 0.6 | -0.36 | 52* | 0.5
O=C(Cc1ccccc1)NCc1nc2ccccc2[nH]1 | x | x | 0.059 | x | x
COc1ccc(OC)c(CN2C(=O)c3ccccc3C2C(=O)NCc2cccnc2)c1 (stereo not drawn) | 57* | 0.4 | 0.86 | 51* | 0.5
C=CCNc1ncnc2c1[nH]c1ccccc12 | 33 | 0.7 | 1.7 | 28 | 0.7
CCC(=O)N1CN(S(=O)(=O)c2ccc(C)cc2)CC1C (stereo not drawn) | 53* | 0.5 | 0.35 | 13 | 0.9
O=C(COc1ccccc1)Nc1ccc(OC(F)(F)C(F)F)c(NC(=O)COc2ccccc2)c1 | 17 | 0.8 | -1.5 | 54* | 0.5

Screens: PubChem BioAssay, several laboratories
